The full ranking holds about 18,000 sequences; the median of “log2 normalized intensity” is about 0.39, and the highest 2% start at about 6.6. The full list was thinned out, with the highest values kept by preference.

The test deals with T1, HNF4alpha2 (COS-7 nuclear extract) (Homo sapiens, UniProt P41235 1-474).
T1 sequence: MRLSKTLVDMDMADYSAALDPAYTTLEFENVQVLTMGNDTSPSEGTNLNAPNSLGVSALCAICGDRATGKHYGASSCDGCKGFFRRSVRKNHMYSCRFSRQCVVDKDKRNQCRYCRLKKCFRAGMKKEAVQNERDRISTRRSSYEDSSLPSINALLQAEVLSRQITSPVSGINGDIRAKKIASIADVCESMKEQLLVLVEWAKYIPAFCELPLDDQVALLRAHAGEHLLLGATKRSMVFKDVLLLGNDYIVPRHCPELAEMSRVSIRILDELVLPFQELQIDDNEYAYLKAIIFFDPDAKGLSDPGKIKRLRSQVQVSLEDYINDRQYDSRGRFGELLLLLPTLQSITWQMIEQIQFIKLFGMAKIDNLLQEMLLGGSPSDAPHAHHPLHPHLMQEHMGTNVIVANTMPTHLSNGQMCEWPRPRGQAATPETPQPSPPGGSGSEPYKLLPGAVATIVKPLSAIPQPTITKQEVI
Put plainly: protein-binding microarray; COS-7 nuclear extract on double-stranded Agilent 4x180k PBM; binding buffer, salt, pH and temperature not given in the material; high values mean tight binding. The conditions noted are these: chain copies: 2; label: 3' end of strand 1 on the slide; dsDNA, one strand shown. Put shortly:
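A human HNF4α isoform was expressed in COS-7 cells by transient CaPO4 transfection, and nuclear extracts were prepared. These were applied to a custom Agilent SurePrint G3 4x180k array carrying ~44,000 test sequences in quadruplicate as double-stranded ~60-nt oligonucleotides, and an Agilent G2565CA scanner imaged bound HNF4α at 2-µm resolution. The background-corrected, normalized gProcessedSignal from Agilent software was used as the binding signal.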
Take “ACTCCTTTGCTTATCTGATAAGTCCATACCGCCTAGGGAGATTAGAGTATCGGTCGA”: the binding signal amounted to 1.53 log2 normalized intensity.
Under “CTGGACTATGCCTTGAACTTTAAGGCACCTGCCTAGGGAGATTAGAGTATCGGTCGA” stands 1.07 log2 normalized intensity; under “CCTGCCTCTCCTCTGAGCTTCATCCTGACCGCCTAGGGAGATTAGAGTATCGGTCGA”, 1.62 log2 normalized intensity.
Then “TTTGGAATTGTGTCACTCCCCAGGAATGTGGCCTAGGGAGATTAGAGTATCGGTCGA”, with 1.89 log2 normalized intensity; and “AACCCTTGCACTGCTGGTTTTTGTCAAAGAGCCTAGGGAGATTAGAGTATCGGTCGA”, with 0.709 log2 normalized intensity; and “AGAAGCTTGGTATGTCTGATGAATAGAAAGGCCTAGGGAGATTAGAGTATCGGTCGA”, with 0.62 log2 normalized intensity.
For the sequence “GCCTGTCAGGCCCAGAAACACTGAACCTTGGCCTAGGGAGATTAGAGTATCGGTCGA”, the binding signal stood at 1.63 log2 normalized intensity.
Then “AGGAGGAGGTTCCTGGAACTCTGACCTTTGGCCTAGGGAGATTAGAGTATCGGTCGA”, with 5.97 log2 normalized intensity.
Turning to “TGTAATAAGGAGTTGTGTGATAAGGAGGGCGCCTAGGGAGATTAGAGTATCGGTCGA”, the binding signal worked out at 0.534 log2 normalized intensity.
Then “ATCTCCAAACGAGACTTTGGACTTTGGACTGCCTAGGGAGATTAGAGTATCGGTCGA”, with 11.8 log2 normalized intensity.
On to “TTGCCCACATTCACACAATCAGTGTGTTGAGCCTAGGGAGATTAGAGTATCGGTCGA”, for which the binding signal is -0.0239 log2 normalized intensity.
In the case of “AATTCTCATGGAGGACTTTGGCCTTTTGTGGCCTAGGGAGATTAGAGTATCGGTCGA”, the binding signal is 5.77 log2 normalized intensity.
In the case of “TGCACATTCCCTCCAGCAGGGGATGCCCTTGCCTAGGGAGATTAGAGTATCGGTCGA”, the binding signal came to 2.38 log2 normalized intensity.
In the case of “TCTGAAAAAAGCTATCATTTGTCACTTGGAGCCTAGGGAGATTAGAGTATCGGTCGA”, the binding signal stood at 1.38 log2 normalized intensity.
Under “CGTCCGTCACCCCTTTCTTTGATTAGGAAAGCCTAGGGAGATTAGAGTATCGGTCGA” stands 1.54 log2 normalized intensity.
Under “TCTACCTGACCTCCCAAAATTCTTCACATAGCCTAGGGAGATTAGAGTATCGGTCGA” stands -0.0778 log2 normalized intensity; under “GAGCGCTTTGAGGCCTATGGCGAAAAAGGAGCCTAGGGAGATTAGAGTATCGGTCGA”, -0.829 log2 normalized intensity.
Under “ACCCCAAAACCCCCAAAGGTGAGTAGGGCCGCCTAGGGAGATTAGAGTATCGGTCGA” stands 2.67 log2 normalized intensity.
Consider “GGACTTGATCCAGGGCAAAGGTCATAATTTGCCTAGGGAGATTAGAGTATCGGTCGA”, for which the binding signal came out at 6.98 log2 normalized intensity.
Under “ATAAGGGGCAGCAAACCTACCTGAACTTTGGCCTAGGGAGATTAGAGTATCGGTCGA” stands 3.07 log2 normalized intensity; under “CTGGACTTTCCTTTGTTGGGAGACTTTTTAGCCTAGGGAGATTAGAGTATCGGTCGA”, 1.63 log2 normalized intensity.
Under “TTAACAAGCATTTTGTTCCCATTGATCATTGCCTAGGGAGATTAGAGTATCGGTCGA” stands 1.23 log2 normalized intensity; under “TTGAAAGGGACTTAGAATCGAATTGTGAAAGCCTAGGGAGATTAGAGTATCGGTCGA”, -0.196 log2 normalized intensity; under “GGTGGACTTTGTAGCTCAAACAGTCTAAAAGCCTAGGGAGATTAGAGTATCGGTCGA”, 2.3 log2 normalized intensity.
Under “CTGGAAATGTTTGTAGGGACTTTGACCCCTGCCTAGGGAGATTAGAGTATCGGTCGA” stands 9.92 log2 normalized intensity; under “TGTTTTTTGCCCTTTGTACCCACACACACCGCCTAGGGAGATTAGAGTATCGGTCGA”, 6.48 log2 normalized intensity; under “GTTCTGTACTTTGGAACCTGAAAGAGCAACGCCTAGGGAGATTAGAGTATCGGTCGA”, 3.87 log2 normalized intensity.
Regarding “GCTCCCTCCCCTCCTCCCTTGCTCACCCCAGCCTAGGGAGATTAGAGTATCGGTCGA”, the binding signal amounted to 5.91 log2 normalized intensity.
Under “ACTTCTGTCTCCAGAAATCAACCTTTGATCGCCTAGGGAGATTAGAGTATCGGTCGA” stands 7.84 log2 normalized intensity; under “TTTCATTCCACTGACTTGCAACCTTTGCCCGCCTAGGGAGATTAGAGTATCGGTCGA”, 6.76 log2 normalized intensity.
Then “AAGAGACTTTGCCCTTTTTTTCTCTCCCCTGCCTAGGGAGATTAGAGTATCGGTCGA”, with 3.42 log2 normalized intensity.
On to “TGTGAAGAGTGTGGACTTTCACCTCCACCAGCCTAGGGAGATTAGAGTATCGGTCGA”, for which the binding signal was determined as 6.06 log2 normalized intensity.
Under “GGAATGTCTGACCAACCTGTCCAAAGGTCAGCCTAGGGAGATTAGAGTATCGGTCGA” stands 7.66 log2 normalized intensity; under “CCAGTTCTTTTGACCTTTGCCTCATTCTTAGCCTAGGGAGATTAGAGTATCGGTCGA”, 6.03 log2 normalized intensity; under “AGGGCCCTTCACTATTTTCAAAGGTCAACAGCCTAGGGAGATTAGAGTATCGGTCGA”, 3.49 log2 normalized intensity.
With “CTTTGGACTTGAATTATCCTTATGGTCTCTGCCTAGGGAGATTAGAGTATCGGTCGA”, the binding signal was 0.855 log2 normalized intensity.
Then “TTGTATGTCCAAGGGTCACTCGACATTCATGCCTAGGGAGATTAGAGTATCGGTCGA”, with 3.02 log2 normalized intensity; and “CCCTGCAGTCCTCTGCTTATCTGGCCTGCTGCCTAGGGAGATTAGAGTATCGGTCGA”, with -0.935 log2 normalized intensity; and “CCTTGGGTCTGTAATCTCACAACTCAGAAGGCCTAGGGAGATTAGAGTATCGGTCGA”, with 0.23 log2 normalized intensity.
Under “TCTAAGACATAACACAGGTGACCTTTGCTCGCCTAGGGAGATTAGAGTATCGGTCGA” stands 8.37 log2 normalized intensity; under “ACGCCCCACCCCCTCCACCCCTGCCTTTCAGCCTAGGGAGATTAGAGTATCGGTCGA”, 6.39 log2 normalized intensity.
Under “CTTTTGGTATGCAAGGCATGGTGCTTCGCAGCCTAGGGAGATTAGAGTATCGGTCGA” stands 1.26 log2 normalized intensity; under “GACAAAGGTCATTCATGTGCAGGTTGGAATGCCTAGGGAGATTAGAGTATCGGTCGA”, 2.77 log2 normalized intensity.

The values are drawn from PMC10726135, “HNF4α isoforms regulate the circadian balance between carbohydrate and lipid metabolism in the liver”.
